Experimental findings from PubChem BioAssay AID651955 (The Scripps Research Institute Molecular Screening Center, 2012) are described below.

About 40 (2%) of roughly 2,400 compounds were called active. Only a sample is shown. Unmarked numbers belong to inactive results. Rule as the data show it: active = activation above about 37%; inactive = the rest.

For this assay, the target named is Trace amine-associated receptor 1 (Homo sapiens) (UniProt Q96RJ0). Description: TAAR1 activation by candidate antagonists – cell-based, fluorescence, counter-screen for TAAR1 antagonist project (AID 651955).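 Also: CHO cells stably expressing TAAR1 with calcium dye readout; 0% = DMSO vehicle and 100% = full agonist response.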 The conditions noted are these: hTAAR1 cell line, agonist mode, at 3 µM, stronger effect = higher value. For orientation: Counterscreens check selectivity or assay interference.
Sequence of Trace amine-associated receptor 1 (Homo sapiens) (Q96RJ0 whole entry, looked up): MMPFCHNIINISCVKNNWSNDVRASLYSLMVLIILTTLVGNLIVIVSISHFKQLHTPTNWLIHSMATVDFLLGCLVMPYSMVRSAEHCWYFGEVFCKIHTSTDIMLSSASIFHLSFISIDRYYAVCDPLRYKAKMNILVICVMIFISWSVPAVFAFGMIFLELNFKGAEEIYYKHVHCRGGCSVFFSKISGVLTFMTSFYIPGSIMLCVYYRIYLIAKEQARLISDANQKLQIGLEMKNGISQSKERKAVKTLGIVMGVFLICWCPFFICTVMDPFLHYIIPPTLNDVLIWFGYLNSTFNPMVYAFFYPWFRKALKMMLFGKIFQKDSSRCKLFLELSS
As for `Cc1onc(-c2c(F)cccc2Cl)c1C(=O)Nc1cccc(S(=O)(=O)N2CCCCC2)c1`, the activation is 7.98%.

Consider `C=CCn1c(SCc2cccc(F)c2)nc2cc(C(=O)N3CCC(C(N)=O)CC3)ccc2c1=O`, for which the activation is 9%.

`O=S(=O)(c1cccs1)N1CCCc2nc(-c3ccc(Br)cc3)ccc21`: the activation is 0.43%.

In the case of `CC(=O)N1CCN(C(=O)c2cc(-c3ccc(Cl)s3)nc3ccccc23)CC1`, the activation is 13%.

In the case of `COc1ccc(-c2cc(C(=O)N(C)Cc3ccccc3)c3ccccc3n2)cc1`, the activation was 1.41%.

Consider `CC(C)Oc1cc(F)ccc1-c1cc(C(=O)Nc2ccc(F)cc2)[nH]n1`, for which the activation is 2.53%.

As for `O=C(NCC1CCCO1)c1cc2c([nH]c3ccccc32)c(-c2ccc(F)cc2)n1` (configuration not stated), the activation is 3.66%.

Consider `COc1ccc(CCNC(=O)c2ccc(CS(=O)(=O)c3ccc(Br)cc3)o2)cc1OC`, for which the activation is 12.3%.

`O=S1(=O)c2c(cccc2N2CCCCC2)O[C@H](COCc2ccccc2)CN1C1CC1`: the activation was 0.58%.

`CCNS(=O)(=O)c1ccc(CCC(=O)N2CCN(c3cc(Cl)ccc3C)CC2)cc1`: the activation was 17.4%.

Take `COc1ccc(CCNC(=O)C(=O)NCC2OCCN2S(=O)(=O)c2ccc(OC)c(C)c2)cc1` (configuration not stated): the activation is 5.42%.

Consider `CSc1ncnc2c1ncn2CC(=O)C1CCC2C3CCC4=CC(=O)CCC4(C)C3CCC12C` (configuration not stated), for which the activation is 15.2%.

Turning to `Cc1ccc(-n2c(C)cc(/C=N\NC(=O)CC(=O)NC(C)C)c2C)cc1`, the activation was 16.1%.

On to `Oc1ccc(/C=N/Nc2nc(-c3ccccc3F)nc3ccccc23)c(O)c1`, for which the activation was 9.34%.

With `COc1ccc(OC)c2[nH]c(=O)c(CCNC(=O)C(=O)c3c[nH]c4ccccc34)cc12`, the activation is 10.8%.

As to `Cc1ccc(C)c(N2CCN(C(=O)CCCCCn3c(=S)[nH]c4ccc(N5CCOCC5)cc4c3=O)CC2)c1`, the activation is 6.46%.

Take `COC(=O)C1=C(C)N(Cc2ccc(F)cc2)C(=S)NC1c1cccc(Cl)c1` (configuration not stated): the activation is 3.48%.

As for `CCCCNc1c(-c2cccc(Sc3ccc(OC)cc3)c2)nc2ccccn12`, the activation was 6.5%.

`CC(=O)OCCN(CCCn1c(-c2ccncc2)nc2ccccc21)c1nc(-c2ccc(C)cc2)cs1`: the activation is 2.91%.

In the case of `Cc1ccc2cccc(OCCCOc3ccccc3CO)c2n1`, the activation is 11.3%.

On to `C[C@H](O)[C@@H]1C(=O)N2CCc3c([nH]c4c(-c5ccc6c(c5)OCO6)cccc34)[C@@H]2C[C@@H]1N(C)C(=O)c1ccco1`, for which the activation is 7.7%.

For `COc1ccc(-c2nn(-c3ccccc3)cc2C(=O)Nc2nccs2)cc1OC`, the activation is 7.13%.

As for `O=C(NCCN1C(=O)S/C(=C\c2cccnc2)C1=O)c1ccc(S(=O)(=O)N2CCCC2)cc1`, the activation is 6.63%.

Regarding `NNC(=O)CNC(c1ccccc1)c1cc(Cl)ccc1NC(=O)c1ccccc1` (configuration not stated), the activation was 8.83%.

For the compound `CCOc1cc(/C=N/NC(=O)c2cc(-c3ccccc3)nc3ccccc23)ccc1O`, the activation was 15.8%.

`CN(c1ccccc1)S(=O)(=O)c1cc(C(=O)Nc2nc3ccccc3[nH]2)ccc1Cl`: the activation was 4.12%.

With `COC(=O)[C@@]1(Sc2ccc(C)cc2)CC(=O)N(c2cccc(SC)c2)[C@@H]1c1ccccc1`, the activation is 9.64%.

Consider `O=C(COC(=O)c1c2c(nc3ccccc13)CCCC2)c1ccc(Br)s1`, for which the activation is 0.2%.

Take `COc1ccc(C(=O)Oc2ccc(-c3nnco3)cc2)cc1S(=O)(=O)N1CCOCC1`: the activation was 11%.

Regarding `O=C(Nc1ccccc1-c1nnn(CC(=O)N2CCN(c3ccccc3)CC2)n1)c1cccs1`, the activation was 6.9%.

Take `O=C(OCC(=O)N(CCc1ccccc1)Cc1ccccc1)c1ccccc1[N+](=O)[O-]`: the activation was 7.56%.

Consider `COc1ccc(CN(C)C(=O)c2cc(-c3ccc(C)cc3C)nc3ccccc23)c(OC)c1OC`, for which the activation was 12.2%.
